Data taken from PubChem BioAssay (NCI).
Compounds without any hit were thinned out: in the full panel of roughly 83,000, 20% have a hit.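 Note: values are percent growth. 100 is the growth of untreated cells, values between 100 and 0 indicate rising inhibition; between -100 and 0 indicates cell death.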 Active and inactive are the calls of the source. The calls were made as follows: active = growth percent below 10; inactive = the rest.

How the values were obtained:
Test in all cases: NCI-60 one-dose screen, 48 h (100 = growth as untreated, 0 = no growth, -100 = all killed)
Conditions in all cases: 10 µM unless noted
SK-MEL-2 melanoma = test system: SK-MEL-2 melanoma
EKVX NSCLC = test system: EKVX NSCLC
SN12C renal = test system: SN12C renal
UO-31 renal = test system: UO-31 renal
TK-10 renal = test system: TK-10 renal
ACHN renal = test system: ACHN renal
CAKI-1 renal = test system: CAKI-1 renal
A498 renal = test system: A498 renal
CCRF-CEM leukemia = test system: CCRF-CEM leukemia
MOLT-4 leukemia = test system: MOLT-4 leukemia

Measured: growth

C#COc1cccc(Nc2ncnc3cc(NC(=O)[C@@H](C)Cl)ccc23)c1
active: CCRF-CEM leukemia 3.09% [6.25 µM]
inactive: SK-MEL-2 melanoma 27.4% [6.25 µM] | EKVX NSCLC 36.7% [6.25 µM] | SN12C renal 22% [6.25 µM] | UO-31 renal 29.2% [6.25 µM] | TK-10 renal 10.6% [6.25 µM] | ACHN renal 20.8% [6.25 µM] | CAKI-1 renal 19.4% [6.25 µM] | A498 renal 11.8% [6.25 µM] | MOLT-4 leukemia 11.4% [6.25 µM]

O=C(O)c1ccc(-c2ccc(/C=N/Nc3nc(Nc4ccccc4)nc(N4CCCCC4)n3)o2)cc1
inactive: SK-MEL-2 melanoma 68.5% | EKVX NSCLC 78.8% | SN12C renal 66.8% | UO-31 renal 44.4% | TK-10 renal 41.8% | ACHN renal 73.3% | A498 renal 72.8% | CCRF-CEM leukemia 62.8% | MOLT-4 leukemia 79.9%
active: CAKI-1 renal -5.95%

Cc1nn(-c2cc(NC3CCC(O)CC3)c3c(=O)[nH]c(CCC(F)(F)F)cc3c2)c2c1C(=O)CC(C)(C)C2 (stereo not given)
inactive: SK-MEL-2 melanoma 60.3% | EKVX NSCLC 54% | SN12C renal 46.2% | UO-31 renal 39% | TK-10 renal 61.7% | ACHN renal 31.5% | CAKI-1 renal 47.4% | A498 renal 12.4% | CCRF-CEM leukemia 66.6% | MOLT-4 leukemia 40.8%

[2H]C([2H])([2H])Oc1ccc(F)cc1/C=C/C(=O)/C=C(/C=C/c1cc(F)ccc1OC([2H])([2H])[2H])OB(F)F
inactive: SK-MEL-2 melanoma 94.2% | EKVX NSCLC 99.7% | SN12C renal 67.4% | UO-31 renal 53.9% | TK-10 renal 96.9% | ACHN renal 54.5% | CAKI-1 renal 74.1% | A498 renal 111%
active: CCRF-CEM leukemia 1.24% | MOLT-4 leukemia 4.82%

O=C(CCCCCCN1CC(=O)N2[C@H](c3ccc(Br)cc3)c3[nH]c4ccccc4c3C[C@@H]2C1=O)NO
inactive: SK-MEL-2 melanoma 60.3% | EKVX NSCLC 56.7% | SN12C renal 56.6% | UO-31 renal 58.8% | TK-10 renal 40.6% | ACHN renal 72.3% | CAKI-1 renal 51.5% | A498 renal 67.4% | CCRF-CEM leukemia 21%
active: MOLT-4 leukemia 5.86%

COc1ccc(/C=C2\COc3ccc(O)cc3C2=O)cc1
inactive: SK-MEL-2 melanoma 109% | EKVX NSCLC 105% | SN12C renal 92.5% | UO-31 renal 72.7% | TK-10 renal 104% | ACHN renal 98.9% | CAKI-1 renal 89.4% | A498 renal 110% | MOLT-4 leukemia 74.5%
active: CCRF-CEM leukemia 3.13%

CC1=C2[C@@H](CC1)[C@]1(C)O[C@@](C3CCCCC3)(C[C@H]1OC(=O)CO)[C@H]2OC(=O)/C=C/c1ccccc1
active: UO-31 renal -5.9% | ACHN renal 3.28% | A498 renal -89.9%
inactive: SK-MEL-2 melanoma 80.3% | EKVX NSCLC 83.3% | SN12C renal 32.1% | TK-10 renal 97.6% | CAKI-1 renal 78.4% | CCRF-CEM leukemia 78.5% | MOLT-4 leukemia 67.9%

COc1ccc(C#Cc2ccc(=O)oc2-c2cc(OC)c(OC)c(OC)c2)cc1O
inactive: SK-MEL-2 melanoma 61.6% | EKVX NSCLC 79.8% | SN12C renal 58% | UO-31 renal 37.9% | TK-10 renal 81.8% | ACHN renal 62% | CAKI-1 renal 22.8% | A498 renal 56.6% | CCRF-CEM leukemia 18.5% | MOLT-4 leukemia 15.1%

CC(=O)Oc1ccc(OC(C)=O)c2ccccc12
active: CCRF-CEM leukemia -6.08% | MOLT-4 leukemia -13.9%
inactive: SK-MEL-2 melanoma 113% | EKVX NSCLC 92.3% | SN12C renal 85.8% | UO-31 renal 23.7% | TK-10 renal 103% | ACHN renal 75.7% | CAKI-1 renal 100% | A498 renal 118%

O=C(Nc1cc(Cl)ccc1O)c1cccc(Nc2ccnc(C(F)(F)F)c2)c1
active: EKVX NSCLC 9.67% | CAKI-1 renal -2.35% | CCRF-CEM leukemia 8.35% | MOLT-4 leukemia -41.2%
inactive: SK-MEL-2 melanoma 56.2% | SN12C renal 35% | UO-31 renal 25.5% | TK-10 renal 46.6% | ACHN renal 27.2% | A498 renal 45.3%

COc1cc(-c2nc3cc(Cl)c(Cl)cc3[nH]2)ccc1OCC(=O)N=Nc1c(O)[nH]c2ccc(Cl)cc12
active: SK-MEL-2 melanoma -27.3% | SN12C renal 0.477% | CCRF-CEM leukemia -31.3% | MOLT-4 leukemia -27.8%
inactive: EKVX NSCLC 45.7% | UO-31 renal 89% | TK-10 renal 36.5% | ACHN renal 29.2% | CAKI-1 renal 15.2% | A498 renal 20.1%

Cc1ccnc(Nc2ccc([N+](=O)[O-])c(NCCN3CCOCC3)n2)c1
inactive: SK-MEL-2 melanoma 51.5% | EKVX NSCLC 96.4% | SN12C renal 36.6% | UO-31 renal 34.2% | TK-10 renal 79.4% | ACHN renal 38.6% | CAKI-1 renal 65.6% | A498 renal 24.9% | MOLT-4 leukemia 11.7%
active: CCRF-CEM leukemia 7.5%

c1nc2ccc(-c3cc4ccc5[nH]ncc5c4c4c3CCCC4)cc2[nH]1
inactive: SK-MEL-2 melanoma 43% | EKVX NSCLC 93% | SN12C renal 76.4% | UO-31 renal 92.9% | TK-10 renal 61.7% | ACHN renal 52.2% | CAKI-1 renal 54% | A498 renal 49.9% | CCRF-CEM leukemia 31% | MOLT-4 leukemia 33.8%

C#CCNC(=O)[C@]1(C)CCC[C@@]2(C)[C@H]1CC=C1C=C(C(C)C)CC[C@@H]12
inactive: SK-MEL-2 melanoma 95.9% | EKVX NSCLC 94.6% | SN12C renal 96.7% | UO-31 renal 88.8% | TK-10 renal 99.7% | ACHN renal 106% | CAKI-1 renal 87.9% | A498 renal 102% | CCRF-CEM leukemia 110% | MOLT-4 leukemia 87.9%

COc1cccc(C(=O)NNc2nc(Cl)nc(Cl)n2)c1
inactive: SK-MEL-2 melanoma 96.3% | EKVX NSCLC 98% | SN12C renal 100% | UO-31 renal 88.4% | TK-10 renal 104% | ACHN renal 101% | CAKI-1 renal 96.1% | A498 renal 96.6% | CCRF-CEM leukemia 101% | MOLT-4 leukemia 101%

Cc1nc2cc(O)c(O)cc2cc1Oc1ccc(NC(=O)Nc2ccc(Cl)c(Cl)c2)cc1
inactive: SK-MEL-2 melanoma 77.7% | EKVX NSCLC 98.5% | SN12C renal 85.6% | UO-31 renal 58.6% | TK-10 renal 85.3% | ACHN renal 39% | CAKI-1 renal 27.3% | A498 renal 118% | CCRF-CEM leukemia 19.9% | MOLT-4 leukemia 12.6%

c1ccc(CCNc2c3ccccc3nc3ccccc23)cc1
inactive: SK-MEL-2 melanoma 86.3% | EKVX NSCLC 36.3% | SN12C renal 33.1% | UO-31 renal 24.2% | TK-10 renal 53.2% | ACHN renal 21.6% | CAKI-1 renal 30.3% | CCRF-CEM leukemia 53.3% | MOLT-4 leukemia 24.6%
active: A498 renal -5.19%

CC1C=CC(OC(=O)C(C)(O)CCC(O)(C(=O)OC2CC(O)C(C(C)C)CC2(C)O)C(C)C)(C(C)C)CC1 (stereo not given)
active: SK-MEL-2 melanoma -81.6% [4.63 µM] | EKVX NSCLC -73.6% [4.63 µM] | SN12C renal -62.4% [4.63 µM] | UO-31 renal -99.6% [4.63 µM] | TK-10 renal -86.1% [4.63 µM] | ACHN renal -93.8% [4.63 µM] | CAKI-1 renal -97.3% [4.63 µM] | A498 renal -92.3% [4.63 µM] | CCRF-CEM leukemia -31.8% [4.63 µM] | MOLT-4 leukemia -46.4% [4.63 µM]

Clc1c(Cl)[n+](Cc2ccc3ccccc3c2)cn1Cc1ccc2ccccc2c1
active: SK-MEL-2 melanoma -55% | TK-10 renal -63% | CCRF-CEM leukemia 6.14% | MOLT-4 leukemia -0.428%
inactive: EKVX NSCLC 38.7% | SN12C renal 28.1% | UO-31 renal 70.7% | ACHN renal 84.7% | CAKI-1 renal 89.7% | A498 renal 54.7%

O=[N+]([O-])c1ccc(-c2cn3nc(-c4c[nH]c5ccccc45)sc3n2)cc1
inactive: SK-MEL-2 melanoma 109% | EKVX NSCLC 91.2% | SN12C renal 91.9% | UO-31 renal 72.8% | TK-10 renal 102% | ACHN renal 96.8% | CAKI-1 renal 91% | A498 renal 85.9% | CCRF-CEM leukemia 90.2% | MOLT-4 leukemia 88.6%

Nc1nc(N)c2c(n1)NC(c1ccc(Cl)cc1)C1CCc3ccccc3C1=N2 (stereo not given)
inactive: SK-MEL-2 melanoma 102% | EKVX NSCLC 35.8% | SN12C renal 65.9% | UO-31 renal 55.8% | TK-10 renal 49.2% | ACHN renal 52.7% | CAKI-1 renal 37% | A498 renal 69.5% | CCRF-CEM leukemia 51.5% | MOLT-4 leukemia 22.5%

CCN1C2CCC1/C(=C\c1ccc(F)cc1)C(=O)/C2=C/c1ccc(F)cc1
inactive: SK-MEL-2 melanoma 58.9% | EKVX NSCLC 57.2% | SN12C renal 44.5% | UO-31 renal 53.6% | TK-10 renal 74.2% | ACHN renal 48.6% | CAKI-1 renal 66.4% | A498 renal 58.7% | CCRF-CEM leukemia 18.2% | MOLT-4 leukemia 13.9%

Cc1cccc(N2CCC(=O)NC2=S)c1
inactive: SK-MEL-2 melanoma 122% | EKVX NSCLC 107% | SN12C renal 98.2% | UO-31 renal 88.2% | TK-10 renal 104% | ACHN renal 107% | CAKI-1 renal 101% | A498 renal 107% | CCRF-CEM leukemia 154% | MOLT-4 leukemia 104%

O=C(Nc1ncc(Cc2ccccc2)s1)c1ccc2c(c1)OCCCO2
inactive: SK-MEL-2 melanoma 30.6% | EKVX NSCLC 36.7% | SN12C renal 40.4% | UO-31 renal 48.1% | TK-10 renal 55.9% | ACHN renal 34% | CAKI-1 renal 25.3% | CCRF-CEM leukemia 16.2% | MOLT-4 leukemia 21.4%
active: A498 renal -2.27%

COC(=O)c1c2c(n3ccccc13)C(=O)c1ccccc1C2=O
inactive: SK-MEL-2 melanoma 75.3% | EKVX NSCLC 70.9% | SN12C renal 53.2% | UO-31 renal 35% | TK-10 renal 80.7% | ACHN renal 38.6% | CAKI-1 renal 56% | A498 renal 67.1% | CCRF-CEM leukemia 59.1% | MOLT-4 leukemia 35.5%

O=C(Oc1ccc(CCl)cc1)c1ccccc1
active: SK-MEL-2 melanoma -71.4% | EKVX NSCLC -100% | SN12C renal -84.8% | UO-31 renal -92.6% | TK-10 renal -96.3% | ACHN renal -92.1% | CAKI-1 renal -96.3% | A498 renal -87.4% | CCRF-CEM leukemia -48.6% | MOLT-4 leukemia -49.7%
